The whole screen tested about 10,000 compounds, of which about 5,600 (56%) were called active. Cut-off read from the data, not from the text of the source: active = inhibition above about 40%; inactive = the rest. So high a share suggests a set chosen from earlier hits. A selection follows.
What follows are molecules tested against Protein Mdm4 (Homo sapiens) + E3 ubiquitin-protein ligase Mdm2 (Homo sapiens) (UniProt O15151+Q00987) (assay: Mdm2-MdmX complex disruptors, retested hits, confirmation, luminescence, single concentration (AID 489028)). Conditions: Mdm2-MdmX binding, luminescent assay; at 8 µM; stronger effect = higher value.
Chain of Protein Mdm4 (Homo sapiens) + E3 ubiquitin-protein ligase Mdm2 (Homo sapiens) (O15151 whole entry, looked up): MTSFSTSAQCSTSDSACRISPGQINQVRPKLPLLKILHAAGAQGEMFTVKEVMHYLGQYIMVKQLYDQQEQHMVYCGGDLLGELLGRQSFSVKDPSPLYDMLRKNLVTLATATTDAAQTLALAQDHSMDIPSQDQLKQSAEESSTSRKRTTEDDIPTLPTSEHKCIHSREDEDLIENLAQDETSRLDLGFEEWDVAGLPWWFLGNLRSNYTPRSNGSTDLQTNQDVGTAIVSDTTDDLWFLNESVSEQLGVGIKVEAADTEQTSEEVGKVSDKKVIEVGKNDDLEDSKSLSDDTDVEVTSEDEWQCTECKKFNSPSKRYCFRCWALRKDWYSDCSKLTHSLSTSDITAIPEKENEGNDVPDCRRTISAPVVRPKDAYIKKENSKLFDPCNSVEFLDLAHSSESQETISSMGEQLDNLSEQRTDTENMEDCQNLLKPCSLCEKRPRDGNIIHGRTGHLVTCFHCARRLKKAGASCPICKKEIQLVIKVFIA
Chain of Protein Mdm4 (Homo sapiens) + E3 ubiquitin-protein ligase Mdm2 (Homo sapiens) (Q00987 whole entry, looked up): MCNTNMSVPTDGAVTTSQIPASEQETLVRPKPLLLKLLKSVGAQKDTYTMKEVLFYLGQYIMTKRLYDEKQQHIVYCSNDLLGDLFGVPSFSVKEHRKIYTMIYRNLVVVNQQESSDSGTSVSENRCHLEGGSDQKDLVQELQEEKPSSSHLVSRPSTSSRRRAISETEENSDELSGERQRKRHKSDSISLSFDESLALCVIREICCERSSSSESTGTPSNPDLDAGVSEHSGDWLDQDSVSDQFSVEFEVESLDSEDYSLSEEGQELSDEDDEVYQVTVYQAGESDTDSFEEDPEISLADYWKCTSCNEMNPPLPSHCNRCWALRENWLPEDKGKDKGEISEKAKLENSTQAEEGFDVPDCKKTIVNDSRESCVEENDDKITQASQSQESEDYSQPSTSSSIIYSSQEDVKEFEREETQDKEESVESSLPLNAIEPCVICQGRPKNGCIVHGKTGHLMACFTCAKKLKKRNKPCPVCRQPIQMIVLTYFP

inhibition, active:
CCOc1ccccc1NC(=O)Cn1nnc(C(=O)NCc2cccs2)c1N 52.7%, COc1ccc(N=Cc2c(O)[nH]c3ccccc23)cc1OC 47%, CC(=O)Nc1ccc(NC(=O)C(C)OC(=O)c2ccccc2C(=O)c2ccc(Cl)c([N+](=O)[O-])c2)cc1 (stereo unspecified) 84.5%, CC(=O)/C(=N\Nc1ccc(Cl)cc1Cl)Sc1cccc2cccnc12 63%, Cc1ccc2nc(-c3ccncc3)cc(C(=O)Nc3ccc4c(c3)OCCO4)c2c1 57%, Cc1c(/C=N\NC(=O)c2cc3ccccc3o2)c2ccccc2n1C 54.4%, Cc1ccccc1OCCOc1ccc([N+](=O)[O-])cc1/C=N/n1cnnc1 58.2%, O=C1/C(=C\c2ccccc2Cl)SC(=S)N1CCC(=O)N1CCCc2ccccc21 60.8%, COc1ccc2[nH]c(=O)c(CN(Cc3cccnc3)S(=O)(=O)c3ccccc3F)cc2c1 57.4%, Cc1ccc2nc(-c3ccc(Br)cc3)cn2c1 53.3%, O=C1NC(Nc2nc3ccccc3s2)(C(F)(F)F)C(=O)N1C1CCCCC1 (stereo unspecified) 62.5%, O=C(CSc1nc2ccccc2c(=O)[nH]1)Nc1nc(-c2ccc(Br)cc2)cs1 47.8%, CC1CCCCC1NC(=O)/C(C#N)=C/C=C/c1ccccc1[N+](=O)[O-] (stereo unspecified) 93%, COc1cc(OC)c2c(-c3cccc(-c4cccc(N)c4)c3)cc(=O)oc2c1 52.7%, CCc1ccc(N(CC)c2ncnc3nc[nH]c23)cc1 52.4%, COc1cc(NC(=O)c2[nH]cnc2C(N)=O)cc(C(=O)Nc2cccc(C(F)(F)F)c2)c1 63.5%, N#CC1=C(N)Oc2cc(O)ccc2C1C1CCCCC1 (stereo unspecified) 45.4%, NC(=O)c1sc2nc3c(c(-c4ccccc4)c2c1N)CCC3 68.7%, Cc1cccc(-n2ncc(Cl)c(Cl)c2=O)c1 87.5%, COc1ccc2cc1Oc1ccc(cc1)C[C@H]1c3cc(c(OC)cc3CCN1C)Oc1c(O)c(OC)cc3c1[C@H](C2)N(C)CC3 100%, COc1cccc(CNC(=O)c2nnn(CC(=O)Nc3cc(Cl)ccc3C)c2N)c1 62.3%, CCOC(=O)Nc1ccc2c(c1)N(C(=O)CCCl)c1ccccc1[S@]2=O 41.2%, CC[C@H]1CN2CCc3cc(OC)c(OC)cc3[C@@H]2C[C@@H]1C[C@H]1NCCc2cc(OC)c(OC)cc21 99.8%, O=C(NCC1CCCO1)c1cc2c([nH]c3ccccc32)c(-c2ccc(F)cc2)n1 (stereo unspecified) 61.5%, CCOC(=O)c1c(NC(=O)c2ccc(S(=O)(=O)N(C)CC3CCCO3)cc2)sc2c1CC(C)(C)NC2(C)C (stereo unspecified) 47.1%, C[C@@H]1C[C@@H]2O[C@H]2/C=C\C=C\C(=O)Cc2c(Cl)c(O)cc(O)c2C(=O)O1 54.2%, CN(NC(=O)c1ccccc1)c1nc2ccccc2nc1C(F)(F)F 51.9%, Cc1cc(C(=O)NC2CCCc3c2cnn3-c2cccc(C)c2C)c(C)o1 (stereo unspecified) 61.6%, O=C(/C=C/c1ccc(OCc2c(F)cccc2Cl)cc1)N1CCOCC1 66.7%, CSc1nnc(NC(=O)c2nc(S(=O)(=O)Cc3ccc(C)cc3)ncc2Cl)s1 99%, O=C(NCC#CCSc1nnc(-c2cccc3ccccc23)o1)c1cccs1 83.7%, Fc1ccccc1/C=C1\CCCC2=C1Nc1ncnn1C2c1ccccc1F (stereo unspecified) 83%, C=CCn1c(SCc2c(C)noc2C)nc2sc3c(c2c1=O)CCC(C)C3 (stereo unspecified) 57.9%, Oc1c(Cl)cc(Cl)c(Cl)c1Cc1c(O)c(Cl)cc(Cl)c1Cl 90.5%, O=C(CCCN1C(=O)/C(=C\c2ccccc2)SC1=S)Nc1ccccc1O 69.7%

inhibition, inactive:
CCN1CCN(c2nc(Nc3cc(OC)ccc3OC)nc(Nc3cc(OC)ccc3OC)n2)CC1 12.1%, CCn1c(O)c(N=NC(=O)c2cccc(S(=O)(=O)N3CCCCC3)c2)c2ccccc21 36.7%, COc1ccc(OC)c(NC(=O)c2sc3nc(C)cc(C)c3c2N)c1 15.5%, C/C(=N\N=C(N)N)c1ccc(Cl)cc1 23%, COc1ccc(CC(=O)Nc2ccc(-c3nnc(-c4ccc(C)cc4)o3)cc2)cc1 15.7%, O=[N+]([O-])c1cc(S(=O)(=O)Nc2cccc(Cl)c2)ccc1N=Nc1c(O)[nH]c2ccccc12 5.3%, Cc1ccc(-c2cccc([C@H]3[C@@H]4C=CC[C@@H](C)[C@@H]4C(=O)N3Cc3ccccc3)c2)cc1 -5.3%, O=C(N/N=C/c1sc(N2CCCCC2)nc1-c1cccs1)c1cccnc1 25.3%, Cc1cccc(-c2oc3ccc(-c4ccc5c(c4)OCO5)cc3c2C#Cc2cncn2C)c1 30.1%, CCOC(=O)c1c(-c2ccc(C)cc2)csc1/N=C(\C)C1=C(O)c2ccccc2C1=O 28.7%, CS(=O)(=O)c1ccc(-c2nnn(CC(=O)Nc3ccc4c(c3)OCCO4)n2)cc1 -2.65%, CCN(CCCNC(=O)c1ccc2c(c1)NC(=O)CN2C)c1cccc(C)c1 20.2%, N#Cc1ccc(C(=O)Nc2cccc3cccnc23)c(F)c1 1.3%, N#CCC(=O)N/N=C/c1cn(Cc2ccc3ccccc3c2)c2ccccc12 23.6%, O=C(Cc1csc(Nc2nc(=S)[nH]c3ccccc23)n1)NCCCN1CCN(c2cccc(Cl)c2)CC1 5%, O=C(CSc1nc(Nc2ccccc2)nc(N2CCOCC2)n1)Nc1cc(Cl)ccc1O 35%, Cc1cc(C(=O)CCl)c(C)n1CC1COc2ccccc2O1 (stereo unspecified) 15.6%, O=C(Nc1nnc(-c2ccccc2)o1)c1cc(-c2cccs2)nc2ccccc12 29.7%, C=CCN(CC=C)S(=O)(=O)c1ccc(C(=O)Nc2nc3c(s2)CCc2ccccc2-3)cc1 24.2%, Cn1c(C(=O)NCCCN2CCN(c3cccc(Cl)c3)CC2)cc2c(=O)n(C)c3ccccc3c21 37.8%, Cc1nc(SCC(=O)Nc2cc(C)on2)c2c(C)c(C)sc2n1 27.6%

From PubChem BioAssay AID489028 (Sanford-Burnham Center for Chemical Genomics, 2010)
